PLK1 PBD inh: qHTS for Inhibitors of PLK1-PDB (polo-like kinase 1 - polo-box domain): Primary Screen; Plk1 PBD binding of FITC phosphopeptide, fluorescence polarization; Potency, µM, hits mostly inhibitors; 360,000 tested, 2.8% active; note: series mostly up to about 57 µM; nearly all actives have a fitted effect of over 65% in size
Target sequence (P53350 whole entry, looked up, the tested form may be a part): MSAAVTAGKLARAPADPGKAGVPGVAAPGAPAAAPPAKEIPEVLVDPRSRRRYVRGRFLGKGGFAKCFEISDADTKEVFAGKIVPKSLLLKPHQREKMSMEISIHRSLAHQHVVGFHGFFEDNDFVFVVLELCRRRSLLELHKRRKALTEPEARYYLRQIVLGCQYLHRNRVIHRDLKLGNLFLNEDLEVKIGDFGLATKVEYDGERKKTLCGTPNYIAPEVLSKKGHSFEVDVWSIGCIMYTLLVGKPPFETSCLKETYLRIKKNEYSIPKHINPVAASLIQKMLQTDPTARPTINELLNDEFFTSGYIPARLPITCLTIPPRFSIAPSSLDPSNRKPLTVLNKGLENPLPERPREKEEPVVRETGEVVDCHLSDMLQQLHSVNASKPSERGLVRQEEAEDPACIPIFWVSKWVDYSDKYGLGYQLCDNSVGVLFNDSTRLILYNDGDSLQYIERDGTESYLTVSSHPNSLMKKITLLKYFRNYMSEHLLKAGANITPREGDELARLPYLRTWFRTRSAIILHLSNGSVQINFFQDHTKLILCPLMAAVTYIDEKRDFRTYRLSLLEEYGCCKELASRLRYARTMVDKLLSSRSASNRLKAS
RORg inh: qHTS for inhibitors of ROR gamma transcriptional activity; Drosophila S2 Gal4-RORgamma UAS-luciferase reporter, 20 h; Potency, µM (doses to about 53.6 µM), most hits filed as inhibitors; 310,000 tested, 5.4% active; AID 2551, 2010; note: nearly all actives have a fitted effect of over 60% in size
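Luminescence from a UAS-regulated Photinus luciferase reporter in stably transfected Drosophila Schneider cells is measured; decreased signal marks ROR gamma inhibition. Fusion expression is induced by 700 uM copper sulfate for 20 hr.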
Sfp inh: qHTS Assay for Inhibitors of Bacillus subtilis Sfp phosphopantetheinyl transferase (PPTase). Biochemical Sfp PPTase activity, qHTS. Potency, µM, hits mostly inhibitors. 310,000 tested, 3.5% active;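 note: the enzyme is Sfp with the accession as filed and its product quenches rhodamine fluorescence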
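Buffer: 50 mM Hepes-Na pH 7.6, 10 mM MgCl2, 0.01% Nonidet P-40, 0.01% BSA. Enzyme 15 nM, pre-exposed to compound 15 min; substrates then added and fluorescence change tracked over 30 min.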
VP16 counter: VP16 counterscreen qHTS for inhibitors of ROR gamma transcriptional activity; Drosophila S2 Gal4-VP16 UAS-luciferase, luminescence, 20 h; Potency, µM (titrated, usually from 53.6 µM), actives largely listed as inhibitors; 310,000 tested, 3.5% active; AID 2546, 2010;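 note: Gal4-VP16 expression switched on by copper sulfate through the metallothionein promoter; nearly all actives have a fitted effect of over 50% in size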
ALDH1A1 inh: qHTS Assay for Inhibitors of Aldehyde Dehydrogenase 1 (ALDH1A1); Aldehyde dehydrogenase 1A1 (Homo sapiens), P00352; Purified ALDH1A1, NADH fluorescence, propionaldehyde substrate; Potency, µM (titrated, usually from 75.3 µM), usual class: inhibitors; 220,000 tested, 7.3% active; active = well fitted inhibition curve with a large enough effect, not every such curve was filed as active; inconclusive = small, poorly fitted or top-dose-only effect, or another doubt; inactive = no such curve, though single readings can be large or run the other way
Numbers stand for hits; . = inactive; ? = inconclusive; / = no result shown; [ ] = dose if it differs, or a comment. The list is not random: actives were taken first. Their share in the collection is about 12%. Unless noted, calls come from the whole dose curve; as a rule, active = well fitted curve in the direction sought with a large enough effect; inconclusive = small, poorly fitted or top-dose-only effect, or another doubt; inactive = no such curve, though single readings can be large; an effect the other way counts as inactive or inconclusive.

SMILES | PLK1 PBD inh | RORg inh | Sfp inh | VP16 counter | ALDH1A1 inh
COCCCNC(=O)c1ccc(-n2nc(C(F)(F)F)cc2-c2cccs2)cc1 | . | . | . | . | 20µM
NS(=O)(=O)c1ccc(CCNC(=O)/C=C/c2ccc([N+](=O)[O-])cc2)cc1 | . | . | . | . | .
Cc1c(N=Cc2ccc(O)c(Br)c2)cccc1[N+](=O)[O-] | . | . | . | . | 22µM
CC(=O)OCC1OC(C#Cc2ccc(F)cc2F)C=CC1OC(C)=O (stereo unspecified) | / | ? | . | ? | ?
COC(=O)[C@@]12C[C@@H](CC(=O)N3CCC(c4ccccc4)CC3)C(=O)N(CCc3ccc(OC)c(OC)c3)C1=CCC(C)(C)C2 | . | / | / | / | /
Cc1noc(C)c1C(=O)NCc1ccccc1F | . | . | . | . | .
Cc1ccccc1C(=O)NCc1nnc(SCC(=O)N2c3ccccc3Sc3ccccc32)n1C | . | ? | . | . | 25µM
CC1=NN(C(=O)c2ccc(C)cc2)C(O)(C(F)(F)OC(F)(F)F)C1 (stereo unspecified) | ? | 6.3µM | . | 11µM | .
C=CC(=O)OCCCC | / | . | / | . | .
Fc1cccc(Cn2cc(C(=S)N3CCOCC3)c3ccccc32)c1 | . | ? | . | . | .
O=C(CC(c1ccc(F)cc1)c1ccco1)N1CCCC1 (stereo unspecified) | . | . | 32µM | . | ?
COc1ccc2oc(=O)c(/C(C)=N/Nc3ccccc3)cc2c1 | 19µM | . | . | . | ?
CC(C)Oc1ccc(C(=O)N/N=C/c2ccc(-c3ccc(S(=O)(=O)Nc4ncccn4)cc3)o2)cc1 | ? | . | 79µM | . | ?
Cn1c(=O)c(-c2ccccc2)nc2cnc(OCc3ccccc3)nc21 | / | . | . | . | ?
O=C1OC(c2ccccc2)=N/C1=C\C=C\c1ccccc1[N+](=O)[O-] | ? | . | . | . | ?
COCCNC(=O)/C(C#N)=C/c1cccs1 | . | . | . | ? | .
COc1ccc(/C=N/Nc2ncc(C(F)(F)F)cc2Cl)c(OC)c1OC | . | 2.8µM | . | 7.9µM | ?
CC(=O)N1CCN(c2nc(CC(C)C)c3c(c2C#N)CCC3)CC1 | . | . | . | . | ?
O=C(O)CCCC[C@@H]1SC[C@H]2NC(=O)N[C@@H]12 | / | . | . | . | .
Cc1nc(-c2cccc(NC(=O)c3ccco3)c2)cs1 | . | . | . | . | /
Cc1ccccc1NC(=S)NCc1cccn1C | . | ? | . | ? | .
OCc1ccccc1SSc1ccccc1CO | 0.27µM | / | / | / | /
COc1ccc(/C=N\NC(=O)C2CCCC2)cc1Br | . | . | . | . | /
Cc1ccc(NC(=O)C2c3ccccc3Oc3ccccc32)nc1 | . | . | . | . | .
CCn1c(=O)c(C(=O)NCc2ccccc2Cl)c(O)c2ccccc21 | . | ? | . | 20µM | /
SMILES | PLK1 PBD inh | RORg inh | Sfp inh | VP16 counter | ALDH1A1 inh
COC(=O)C1=C(C)NC(=S)NC1c1sccc1C (stereo unspecified) | . | 15.8µM | . | . | 11.2µM
C=CCOC(=O)C(=O)/C=C/c1c(C)n(C)n(-c2ccccc2)c1=O | . | . | . | . | ?
Cn1cc([C@@H]2C[C@H]3CN(Cc4cccc(Cl)c4)C(=O)[C@]34CCCN24)c(-c2ccccc2)n1 | . | ? | . | 4µM | .
CCOC(=O)C1CCCN(C(=O)c2ccc(OC)c([N+](=O)[O-])c2)C1 (stereo unspecified) | ? | . | . | . | 4.5µM
CCOCCCN(Cc1cc2cc(C)cc(C)c2[nH]c1=O)C(=O)N(CC)CC | . | . | . | .[0.365 µM] | ?
CC(C)Cn1c(SCC(=O)N2CCN(C(=O)c3ccco3)CC2)nc2ccccc2c1=O | . | . | . | . | 32µM
CCN(CC)CCNC(=S)NC(=O)c1cn(-c2ccccc2)nc1-c1ccc(OC)cc1 | . | 7.08µM | . | 12.6µM | .
CN(CC(=O)NCc1cccs1)CC(=O)Nc1ccccc1Cl | . | / | / | / | /
O=C(Nc1cccs1)Nc1c(F)c(F)cc(F)c1F | . | . | 45µM | ? | .
COCCCn1c(SCC(=O)OC2CCCCC2)nnc1-c1ccco1 | . | . | ? | . | ?
COc1ccc(NC(=O)C=C(C)C)cc1Cl | . | . | . | . | .
COc1ccc(OCC(=O)Nc2ccc(C)c(S(=O)(=O)N(C)C)c2)cc1 | . | ? | . | . | 28µM
COc1cc2c(cc1OC)CN(C(=O)c1ccc(Br)o1)CC2 | . | . | . | . | /
Cc1nc(N2CCCCC2)c2c(-c3cccs3)csc2n1 | . | . | 56µM | .[10 µM] | ?
Cc1cc2nc(-c3ccc(C#N)cc3)c(Cc3cccc(F)c3)n2c(C)c1Br | . | / | / | / | /
COc1ccc(Cl)cc1-c1n[nH]c(=S)n1C1CCCCC1 | . | 3.98µM | . | 7.94µM | .
O=C(Cn1c(-c2ccco2)nc2ccccc21)N1CCCCC1 | . | . | ? | . | ?
COc1cc(CN2CCc3ccccc3C2)ccc1O | . | 5.6µM | . | 3.5µM | ?
COc1ccc(NC(=O)c2sc(=O)n(Cc3ccccc3C#N)c2C)cc1OC | . | / | / | / | /
c1ccc(Nc2nc(N3CCOCC3)nc(N3CCOCC3)n2)cc1 | . | . | . | . | .
